The values that follow come from PubChem BioAssay AID1903 (Southern Research Specialized Biocontainment Screening …, 2009).

The campaign covered roughly 310,000 compounds. About 1,200 (0.39%) were called active. No rule for the calls is given here. These entries were drawn from the full list. Results with a measured potency or affinity are listed apart.

Large T antigen (Simian virus 40), sequence (P03070 whole entry, looked up): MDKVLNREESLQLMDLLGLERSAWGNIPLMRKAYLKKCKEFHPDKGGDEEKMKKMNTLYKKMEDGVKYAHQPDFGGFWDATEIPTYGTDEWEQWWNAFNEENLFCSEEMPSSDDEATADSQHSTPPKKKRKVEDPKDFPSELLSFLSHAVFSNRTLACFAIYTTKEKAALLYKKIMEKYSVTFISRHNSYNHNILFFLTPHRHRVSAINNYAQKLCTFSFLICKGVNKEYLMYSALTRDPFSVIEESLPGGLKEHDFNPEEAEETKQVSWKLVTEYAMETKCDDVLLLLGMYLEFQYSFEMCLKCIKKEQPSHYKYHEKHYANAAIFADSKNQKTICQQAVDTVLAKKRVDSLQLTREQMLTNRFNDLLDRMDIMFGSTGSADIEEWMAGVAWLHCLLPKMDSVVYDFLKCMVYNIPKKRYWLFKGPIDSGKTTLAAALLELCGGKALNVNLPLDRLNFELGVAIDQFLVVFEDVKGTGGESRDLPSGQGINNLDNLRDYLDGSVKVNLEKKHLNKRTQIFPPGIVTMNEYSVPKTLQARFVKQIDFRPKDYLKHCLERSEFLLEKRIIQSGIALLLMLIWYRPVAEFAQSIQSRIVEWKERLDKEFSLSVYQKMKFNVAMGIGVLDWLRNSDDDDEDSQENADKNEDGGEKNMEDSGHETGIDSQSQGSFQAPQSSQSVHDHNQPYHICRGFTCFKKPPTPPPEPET

This experiment addresses Large T antigen (Simian virus 40) (UniProt P03070). The experiment in a line: TAg ATPase/helicase activity blockers – biochemical (AID 1903). The note with it: SV40 large T antigen ATPase/helicase inhibition assay; at 20 µM; stronger effect = higher value.
On to `CCOC(=O)c1c(-c2ccccc2)csc1NC(=O)c1ccc(S(=O)(=O)N2CCOCC2)cc1`, for which the inhibition was 11.2% (inactive). To `C=CCn1c(COc2ccc(Cl)cc2)nnc1SCC(=O)Nc1ccc(S(N)(=O)=O)cc1` belongs -7.84% (inactive). To `COc1cccc2cc(-c3nnc(-c4ccccc4)o3)c(=O)oc12` belongs 3.9% (inactive). Then `COC(CN(C)C(C(=O)NC1CCCCC1)c1ccccc1)OC` (centres undefined), with -3.44% (inactive). Turning to `Cc1cc(C)cc(NC(=O)Nn2cnnc2)c1`, the inhibition is 14.3% (inactive). To `CCCCN(Cc1ccccc1)C(=O)CCN1C(=O)C2C3C=CC(C3)C2C1=O` (centres undefined) belongs 8.63% (inactive); to `Cc1cc([N+](=O)[O-])ccc1NC(=O)c1cncc(Br)c1`, 12.5% (inactive); to `COC(=O)c1ccc(S(=O)(=O)c2ccc(Cl)cc2)c(N)c1`, 13.4% (inactive). In the case of `COC(=O)c1ccc(C(=O)NC2CCSc3ccccc32)cc1` (centres undefined), the inhibition was 6.81% (inactive). In the case of `CC(C)CCN1CCN=C1Nc1ccccc1`, the inhibition is 0.58% (inactive). Take `Cn1c(SCc2ccc([N+](=O)[O-])cc2)nc2c(c1=O)SCC2`: the inhibition is 3.17% (inactive). Then `c1ccc2sc(N3CCOCC3)nc2c1`, with 20.2% (inactive); and `Fc1ccc2nc(N3CCOCC3)sc2c1`, with -1.3% (inactive); and `Nc1nc2ccc(S(=O)(=O)c3ccc4nc(N)sc4c3)cc2s1`, with 10.5% (inactive). To `CC(C)c1ccc2nc(N)sc2c1` belongs 8.35% (inactive). To `CC(Sc1nc2c(c(=O)[nH]1)CCCC2)C(=O)Nc1ccccc1C#N` (centres undefined) belongs 6.43% (inactive); to `O=C(N/N=C/c1cnc(N2CCOCC2)s1)c1ccccc1`, 11.5% (inactive). Take `O=C(COc1ccccc1)NCC(=O)NC1=NCCS1`: the inhibition is 3.88% (inactive). To `COc1cc(/C=C/C(=O)OCC(=O)N(C)C2CCS(=O)(=O)C2)ccc1OC(F)F` (centres undefined) belongs -1.47% (inactive); to `COc1cc(/C=C/C(=O)OCC(=O)NC2CCS(=O)(=O)C2)ccc1O` (centres undefined), 34% (inactive). To `Cc1ccc(NC(=O)CN(C)S(=O)(=O)c2ccc3[nH]c(=O)oc3c2)c(C)c1` belongs 10.9% (inactive). Regarding `CC1CC(C)CN(CC(=O)N2CCc3[nH]c4ccccc4c3C2)C1` (centres undefined), the inhibition is -3.87% (inactive). Then `Cc1ccc(/C=C2/SC(=S)N(C3CCCCC3)C2=O)o1`, with 31.8% (inactive); and `O=C1/C(=C\c2ccco2)SC(=S)N1C1CCS(=O)(=O)C1` (centres undefined), with 22.2% (inactive); and `O=C1/C(=C/c2ccco2)SC(=S)N1C1CCS(=O)(=O)C1` (centres undefined), with 33.6% (inactive). For `Cc1ccc(/C=C2\SC(=S)N(C3CCS(=O)(=O)C3)C2=O)o1` (centres undefined), the inhibition is 9.87% (inactive). With `COc1ccc(C2C(C(=O)Nc3ccc(OC)c(OC)c3)c3ccccc3C(=O)N2C)cc1` (centres undefined), the inhibition is 5.35% (inactive). To `CCOC(=O)c1ccc(NC(=O)CN2CCN(Cc3ccccc3)CC2)cc1` belongs -0.24% (inactive). To `O=C1NC(=O)/C(=C\c2cn(Cc3ccccc3F)c3ccccc23)N1` belongs 8.29% (inactive); to `COc1cc(C(=O)N/N=C(\C)c2ccc(NC(=O)Cc3ccccc3)cc2)ccc1O`, 37.2% (inactive).

Regarding `COc1cc(/C(C)=N/NC(=O)CN2CCN(S(=O)(=O)c3ccc(C)cc3)CC2)ccc1O`, the inhibition is 20.9% (inactive). To `C/C(=N\NC(=O)CCc1c(C)n[nH]c1C)c1ccc([N+](=O)[O-])cc1` belongs 3.31% (inactive); to `C/C(Cn1nc([N+](=O)[O-])cc1C)=N\NC(=O)c1ccc(C(C)(C)C)cc1`, 9.13% (inactive). To `COc1ccc(C(=O)N/N=C(\C)Cn2nc([N+](=O)[O-])cc2C)cc1` belongs 8.1% (inactive); to `C/C(=N\NC(=O)Cc1ccc(F)cc1)c1ccc(O)cc1`, 36.9% (inactive); to `COc1ccc(-c2noc(Cc3ccccc3OC)n2)cc1`, 5.97% (inactive). On to `CCOc1ccccc1C(=O)NCC(=O)N(C)Cc1cccnc1`, for which the inhibition is 0.45% (inactive). To `CC1CCc2cc(F)ccc2N1C(=O)c1cc2nc(-c3ccco3)cc(C(F)(F)F)n2n1` (centres undefined) belongs 0.153% (inactive); to `Cc1ccc(-c2cc(O)cc3sc(=O)oc23)cc1C`, 9.82% (inactive). Then `O=c1oc2c(-c3cccc(F)c3)cc(O)cc2s1`, with 6.75% (inactive); and `Cc1cc(NC(=O)CSc2nnc3c(C)cc4ccccc4n23)no1`, with 23.4% (inactive); and `CCc1cccc(C)c1NC(=O)CCCSc1nc2ccccc2s1`, with 3.33% (inactive). Then `COc1ccc(NCc2nnc(SCC(=O)c3ccc(OC)cc3)n2C)cc1`, with 21.2% (inactive). In the case of `CCOc1ccc(NCc2nnc(SCC(=O)Nc3cc(C)on3)n2-c2ccccc2OC)cc1`, the inhibition is 15.1% (inactive).

As for `COc1ccccc1-n1c(CNc2ccc(F)cc2)nnc1SCC(=O)Nc1cc(C)on1`, the inhibition is 25.1% (inactive).

On to `COc1ccc(NCc2nnc(SCC(=O)Nc3ccc(OC)cc3)n2C)cc1`, for which the inhibition was 9.42% (inactive).

In the case of `CS(=O)(=O)N1CCc2cc(S(=O)(=O)N3CCCCC3)ccc21`, the inhibition was 11.4% (inactive). To `COc1ccc(C(C)=O)cc1COc1ccc(Cl)cc1Cl` belongs 1.32% (inactive); to `Cc1ccc(S(=O)(=O)N(CC(=O)Nc2cccnc2)c2cccc(Br)c2)cc1`, 14.9% (inactive); to `Cc1cc(C)nc(Nc2ccc(C(=O)O)cc2)n1`, 3.63% (inactive). Consider `Cc1cc(C)nc(Nc2ccc(O)cc2)n1`, for which the inhibition was 45.6% (inactive). Take `Oc1ccc(Nc2nc3ccccc3nc2Nc2ccc(O)cc2)cc1`: the inhibition was 35% (inactive). To `Oc1ccc(Nc2nnc(-c3ccc(O)cc3)c3ccccc23)cc1` belongs 20.3% (inactive); to `O=C(OC1CCCCC1=O)c1cccc(S(=O)(=O)N2CCOCC2)c1` (centres undefined), 1.22% (inactive); to `CC(=O)Nc1cccc(-c2csc(NCc3ccco3)n2)c1`, 13.3% (inactive).

Regarding `CCOC(=O)C1=C(C)Nc2nc(C)nn2C1c1cc(OC)ccc1OC` (centres undefined), the inhibition is 5.76% (inactive). Then `Nc1cccc2c3c(oc12)CCCC3`, with 4.56% (inactive); and `O=C(Nc1ccc(-c2ccc3nncn3n2)cc1)C1CCCC1`, with 0.86% (inactive). To `CCC(C)N(C(=O)COC(=O)c1ccccc1SCC(=O)N1CCCC1)C1CCS(=O)(=O)C1` (centres undefined) belongs 1.39% (inactive); to `c1ccc(Cn2nnnc2CN2CCN(c3ncccn3)CC2)cc1`, 0.78% (inactive).

As for `CCCc1cc(C(N)=O)c(NC(=O)c2cc(C)on2)s1`, the inhibition was 8.78% (inactive). Then `Cc1csc(C(=O)NCC(=O)NNC(=O)c2cccc(Cl)c2)c1`, with 0.72% (inactive); and `CCn1nc(C(=O)Nc2nc3ccc(C)cc3s2)c2ccccc2c1=O`, with 0.39% (inactive). With `COc1cc(/C=N/NC(=O)C2c3ccccc3Oc3ccccc32)ccc1O`, the inhibition is 13.3% (inactive). To `COc1cc(/C=N/NC(=O)NC2CCCCC2)cc(OC)c1O` belongs 31.1% (inactive). To `COc1cc(/C=N/NC(=O)CC(=O)NC2CCCCC2)ccc1O` belongs 26.4% (inactive). Then `COc1cc(/C=N/NC(=O)NC23CC4CC(CC(C4)C2)C3)ccc1O`, with 26.5% (inactive); and `COc1ccc(C(CNC(=O)c2ccc(S(=O)(=O)Nc3ccc(F)cc3)cc2)N(C)C)cc1` (centres undefined), with -1% (inactive). On to `CC(=O)Nc1ccc(S(=O)(=O)NCCC(=O)OCC(=O)N2CCN(C(=O)c3ccco3)CC2)cc1`, for which the inhibition was 2.76% (inactive). Consider `COc1ccc(OC)c(-c2csc3nnc(SCC(=O)Nc4ccc(NC(C)=O)cc4)n23)c1`, for which the inhibition was 3.77% (inactive).

Take `C=CCC(C(=O)NC(C)c1ccccc1)C(=O)NC(C)c1ccccc1` (centres undefined): the inhibition is 0.99% (inactive).

Take `CCOc1cc(NC(=O)c2ccccn2)c(OCC)cc1NC(=O)c1ccccc1`: the inhibition was 8.84% (inactive). Then `CCOc1cc(N2C(=O)CC3CS(=O)(=O)CC32)c(OCC)cc1NC(=O)c1ccccc1` (centres undefined), with -8.08% (inactive); and `CCCSc1nnc(N)s1`, with 14.6% (inactive); and `CCN1C(=O)c2ccccc2Sc2ccc(C(=O)NCCC(C)C)cc21`, with 18.1% (inactive).

`CCOC(=O)C1CCCN(S(=O)(=O)Cc2ccc(Cl)cc2)C1` (centres undefined): the inhibition was 5.43% (inactive). Then `Cc1ccc(NC(=O)C(=O)NN)cc1`, with 4.15% (inactive). As to `NNC(=O)C(=O)Nc1ccc(Cl)c(Cl)c1`, the inhibition is 4.78% (inactive).

Turning to `Cc1ccc(N=C2C(=O)Nc3ccc(Br)cc32)cc1`, the inhibition is 4.2% (inactive).

Consider `COC(=O)CN1C(=O)C(C)(C)Oc2ccc(C(=O)Nc3ccccc3F)cc21`, for which the inhibition was -0.69% (inactive). With `O=[N+]([O-])c1cc(/C=N\Nc2nc(-c3ccccc3)cs2)ccc1O`, the inhibition is 14.1% (inactive).

Consider `Cc1csc(N/N=C/c2ccc([N+](=O)[O-])cc2)n1`, for which the inhibition was 12% (inactive).

With `O=C(c1ccc2c(c1)OCCO2)C1CCN(S(=O)(=O)c2ccc(F)cc2)CC1`, the inhibition is 0.84% (inactive). Turning to `Cc1nnc(C)n1/N=C/c1cccs1`, the inhibition is 13.5% (inactive). Then `Cc1cc(C)n(/N=C/c2c[nH]c3ccccc23)c(=O)c1`, with 0.69% (inactive); and `S=c1[nH]nc(-c2cc(-c3ccccc3)n[nH]2)n1/N=C/c1cccs1`, with 10.5% (inactive). Then `Fc1ccc(-c2n[nH]c(=S)n2/N=C/c2c[nH]c3ccccc23)cc1`, with 1.41% (inactive); and `CCCCn1c(O)c(N=NC(=O)c2ccccc2NS(=O)(=O)c2cccs2)c2ccccc21`, with 14.3% (inactive); and `O=c1ccc(S(=O)(=O)N2CCC(Cc3ccccc3)CC2)c[nH]1`, with 7.63% (inactive). Then `CN(CCNC(=O)CCNC(=O)Cn1ccc2ccccc2c1=O)Cc1ccccc1`, with 15.1% (inactive); and `Nc1nc(SCc2cccc([N+](=O)[O-])c2)n[nH]1`, with 4.99% (inactive); and `CCn1c(SCC(=O)O)nnc1-c1ccccc1OC`, with 1.77% (inactive).

`C=CCn1c(SCC(=O)Nc2ccc(C(=O)O)cc2)nnc1-c1cccnc1`: the inhibition was 8.53% (inactive). Consider `CCn1c(SCC(=O)c2ccc(C)cc2)nnc1-c1ccncc1`, for which the inhibition was 3.96% (inactive).

For the compound `C=CCn1c(SCC(=O)Nc2ccc3c(c2)OCO3)nnc1-c1ccccc1OC`, the inhibition is 1.62% (inactive).

Consider `C=CCn1c(SCC(=O)c2ccc(OC)cc2)nnc1-c1cc2cccc(OC)c2o1`, for which the inhibition is 6.55% (inactive). Then `C=CCn1c(SCC(=O)NC2CCCC2)nnc1-c1cccnc1`, with 3.08% (inactive). Take `CCn1c(SCC(=O)C(C)(C)C)nnc1-c1ccccc1OC`: the inhibition is -1.72% (inactive). With `CCn1c(SCC(=O)OC)nnc1-c1ccc(C)cc1`, the inhibition is 22.5% (inactive).

Usually inhibition stands for the relative decrease from the control value, in per cent.
